Compounds with a hit are over-represented: about 3.4% of the library has one in this group of screens.
PLCg1 inh: inhibitors of human phospholipase C gamma1; P19174; AID 720700; inhibition, % at 12.2 µM; purified PLC-gamma1, fluorogenic substrate, fluorescence; actives 0.84% (n = 370,000); in the data active = inhibition above about 9.5%
PLCb3 inh: blocks human PLC-beta3 enzyme activity | Q01970 | actives 0.18% (n = 370,000) | inhibition, % at 12.2 µM | Purified PLC-beta3, fluorogenic substrate, fluorescence; in the data active = inhibition above about 11%;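 also: 0% = median of compound wells on plate and 100% = full blocker control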
HGIII-sPLA2 inh: Inhibits HGIII-sPLA2 liposome hydrolysis, primary screen; Q9NZ20; QFRET BODIPY PC-A2 liposome hydrolysis, fluorescence; inhibition, % at 12.2 µM; actives 0.56% (n = 370,000);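 active = inhibition above mean plus 3 SD of compounds lying within the high and low control bounds, cut at about 19% in these data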;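 also: 0% = median of test compound wells and 100% = no enzyme DMSO wells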
ADAM17 inh: ADAM17 inhibition, QFRET primary screen | recombinant ADAM17, EDANS/DABCYL FRET peptide cleavage | inhibition, % at 6.95 µM | actives 0.83% (n = 370,000) | AID 720648 | P78536;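 active = inhibition above the mean of compounds lying between control limits plus 3 SD, set per campaign, cut at about 8.5% in these data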;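 also: 0% = DMSO-only wells as the low control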
KLK7 zymogen act: activates the human kallikrein-7 zymogen | P49862 | purified proKLK7, EDANS-DABCYL substrate fluorescence; 100% is mature enzyme control, 0% vehicle | activation, % at 7 µM | actives 0.9% (n = 370,000) | AID 652039;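 active = activation above the mean of all tested compounds plus 3 SD, computed per campaign excluding outliers beyond control limits, cut at about 13% in these data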
Target sequence (P49862 whole entry, looked up): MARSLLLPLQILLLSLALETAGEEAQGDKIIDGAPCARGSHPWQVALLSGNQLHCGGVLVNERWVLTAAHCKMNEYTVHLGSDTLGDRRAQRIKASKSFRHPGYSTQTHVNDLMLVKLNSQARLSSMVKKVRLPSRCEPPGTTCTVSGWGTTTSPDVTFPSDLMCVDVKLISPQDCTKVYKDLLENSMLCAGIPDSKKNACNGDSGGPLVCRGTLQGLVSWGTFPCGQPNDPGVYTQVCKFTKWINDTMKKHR
ADAM10 inh: inhibits human ADAM10; inhibition, % at 7 µM; actives 0.62% (n = 370,000); O14672; recombinant ADAM10, EDANS/DABCYL FRET peptide cleavage, 3 h;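 active = inhibition above a per-campaign cutoff equal to the mean of compounds falling between control-based bounds plus 3 SD, cut at about 20% in these data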;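 also: 0% = DMSO wells while the 100% control is not disclosed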
ADAM10 ctr: inhibits human ADAM10 in ADAM17 exosite counter-screen; shares compounds with ADAM17 inh; recombinant ADAM10, EDANS/DABCYL FRET peptide cleavage, 3 h; inhibition, % at 6.95 µM; actives 47% (n = 2,900);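 active = mean inhibition over the triplicate runs exceeds the activity threshold set in the earlier primary screen, cut at about 20% in these data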;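 also: 0% = DMSO wells and 100% = marimastat wells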
ADAM17 confirm: confirmation of inhibitors of human ADAM17; shares compounds with ADAM17 inh; recombinant ADAM17, EDANS/DABCYL QFRET peptide cleavage; inhibition, % at 6.95 µM; actives 65% (n = 2,900); AID 743257;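 active = mean inhibition across replicates above the hit cutoff set in the primary screen, cut at about 8.5% in these data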;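 also: 0% = DMSO wells and 100% = marimastat wells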
* hit, by the source's call.

`c1ccc(-c2nnc3n2N=C(c2ccc4ccccc4c2)CS3)nc1` gave PLCg1 inh -0.4, PLCb3 inh -2.9, HGIII-sPLA2 inh 3.5, ADAM17 inh -5.2, KLK7 zymogen act 0.0 and ADAM10 inh -13.4.
For Cc1ccc(CN2CCCCC(NC(=O)C(C)(C)C)C2=O)cc1 (configuration not stated) the results were PLCg1 inh 0.3, PLCb3 inh -1.0, HGIII-sPLA2 inh -2.9, ADAM17 inh -2.1, KLK7 zymogen act -0.4 and ADAM10 inh -2.0.
Screening CC(C)CN1C(=O)[C@]2(CC(=O)N(C)C2c2ccccc2)c2cc(-n3cc(CCc4ccccc4)nn3)ccc21 (some centres not stated) returned PLCg1 inh 0.3, PLCb3 inh 2.1, HGIII-sPLA2 inh 0.8, ADAM17 inh -2.5, KLK7 zymogen act 0.0 and ADAM10 inh -6.4.
CCC(=O)N(c1ccccc1)C1CCN(C(=O)C(Cc2ccccc2)NC(C)=O)CC1 (configuration not stated) was read as PLCg1 inh -0.1, PLCb3 inh 0.7, HGIII-sPLA2 inh 4.7, ADAM17 inh -7.3, KLK7 zymogen act 0.0 and ADAM10 inh -8.7.
`COc1ccc(C2CC(=O)C(c3cccc(C)c3)=CN2Cc2ccccc2)cc1` (configuration not stated) gave PLCg1 inh -62.6, PLCb3 inh -92.6, HGIII-sPLA2 inh -2.7, ADAM17 inh -1.1, KLK7 zymogen act -1.6 and ADAM10 inh -8.8.
Screening O=C(CC(c1ccccc1)c1ccccc1)Nc1ccc2c(c1)OCCO2 returned PLCg1 inh 7.9, PLCb3 inh 4.6, HGIII-sPLA2 inh -20.4, ADAM17 inh 12.5*, KLK7 zymogen act 0.1, ADAM10 inh 16.4, ADAM10 ctr 15.7 and ADAM17 confirm 14.1*.
For Cc1ccccc1NC(=S)NNc1ncc(C(F)(F)F)cc1Cl the results were PLCg1 inh -0.7, PLCb3 inh -2.5, HGIII-sPLA2 inh 8.5, ADAM17 inh 2.2, KLK7 zymogen act 0.0 and ADAM10 inh 8.4.
For Cc1ccc(NC(=O)c2ccc(Nc3c([N+](=O)[O-])cc([N+](=O)[O-])cc3[N+](=O)[O-])cc2)cc1 the results were PLCg1 inh 3.6, PLCb3 inh 2.4, HGIII-sPLA2 inh 9.7, ADAM17 inh 10.2*, KLK7 zymogen act 0.3, ADAM10 inh 16.6, ADAM10 ctr 23.3* and ADAM17 confirm 12.2*.
`CC1(Cc2ccccc2Cl)C(=O)Nc2ccc(OC(F)(F)F)cc21` (configuration not stated) gave PLCg1 inh -0.3, PLCb3 inh 0.5, HGIII-sPLA2 inh -11.0, ADAM17 inh 13.0*, KLK7 zymogen act -0.1, ADAM10 inh 13.4, ADAM10 ctr 20.9* and ADAM17 confirm 12.6*.
For CC(COc1cccc(F)c1)CN1CCC(C(O)(c2ccccc2)c2ccccc2)CC1 (configuration not stated) the results were PLCg1 inh 8.4, PLCb3 inh 3.2, HGIII-sPLA2 inh -14.8, ADAM17 inh 9.8*, KLK7 zymogen act 0.7, ADAM10 inh 14.1, ADAM10 ctr 11.3 and ADAM17 confirm 6.5.
CC(C)C[C@H](NC(=O)c1nc[nH]c1C(=O)N[C@@H](CC(C)C)C(=O)OC(C)(C)C)C(=O)OCc1ccccc1 was read as PLCg1 inh 0.8, PLCb3 inh 2.7, HGIII-sPLA2 inh -12.1, ADAM17 inh 1.8, KLK7 zymogen act 0.0 and ADAM10 inh 5.9.
Screening Nc1ncnc2c1ncn2[C@@H]1O[C@H](C(=O)N[C@@H](CCc2ccccc2)C(=O)O)[C@@H](O)[C@H]1O returned PLCg1 inh -1.9, PLCb3 inh 3.5, HGIII-sPLA2 inh 3.8, ADAM17 inh 3.5, KLK7 zymogen act 1.0 and ADAM10 inh 5.1.
CSc1ncccc1C(=O)OCn1nnc2ccccc2c1=O was read as PLCg1 inh 4.5, PLCb3 inh 5.6, HGIII-sPLA2 inh 1.7, ADAM17 inh 0.1, KLK7 zymogen act -0.1 and ADAM10 inh -0.6.
For COc1ccc(NC(=O)c2nc(C)c(C3(C)CC(c4cccnc4)=NO3)s2)cc1 (configuration not stated) the results were PLCg1 inh -0.7, PLCb3 inh -7.0, HGIII-sPLA2 inh -17.7, ADAM17 inh 10.7*, KLK7 zymogen act 1.0, ADAM10 inh 11.2, ADAM10 ctr 18.4 and ADAM17 confirm 10.4*.
Screening CC1=CC(C)(C)N2C(=O)C3(SCC(=O)N3c3ccc(F)cc3)c3cc(C)cc1c32 (configuration not stated) returned PLCg1 inh 7.8, PLCb3 inh -1.2, HGIII-sPLA2 inh 2.2, ADAM17 inh 9.5*, KLK7 zymogen act -0.2, ADAM10 inh 7.1, ADAM10 ctr 21.3* and ADAM17 confirm 12.5*.
`COc1ccccc1NS(=O)(=O)c1cc(NC(=O)c2cccs2)ccc1N1CCCC1` gave PLCg1 inh -34.1, PLCb3 inh -46.5, HGIII-sPLA2 inh -23.7, ADAM17 inh 10.2*, KLK7 zymogen act -19.9, ADAM10 inh 19.6, ADAM10 ctr -36.2 and ADAM17 confirm 4.0.
COc1ccccc1-c1csc(C(O)(c2ccccc2)C(F)(F)F)n1 (configuration not stated) was read as PLCg1 inh 0.8, PLCb3 inh -5.2, HGIII-sPLA2 inh -28.0, ADAM17 inh 10.3*, KLK7 zymogen act 1.1, ADAM10 inh 16.6, ADAM10 ctr 33.6* and ADAM17 confirm 19.0*.
For CN(C)[C@H]1CCN(c2cccc3c2S(=O)(=O)N(C2CC2)CCCO3)C1 the results were PLCg1 inh -0.5, PLCb3 inh -0.8, HGIII-sPLA2 inh -2.9, ADAM17 inh -1.8, KLK7 zymogen act 0.0 and ADAM10 inh -1.8.
CCCCCCNC(=O)C1CSCCS(=O)(=O)N1Cc1ccc(F)cc1 (configuration not stated) was read as PLCg1 inh 1.6, PLCb3 inh 4.7, HGIII-sPLA2 inh 5.1, ADAM17 inh 6.2, KLK7 zymogen act -0.1 and ADAM10 inh 4.1.
Screening O=[N+]([O-])c1ccc(N/N=C/c2c[nH]c3ccccc23)cc1 returned PLCg1 inh -24.7, PLCb3 inh -36.0, HGIII-sPLA2 inh -42.1, ADAM17 inh 9.6*, KLK7 zymogen act 3.6, ADAM10 inh 17.0, ADAM10 ctr 16.7 and ADAM17 confirm 8.2.
COc1ccc2nc(NC(=S)N(C)C)sc2c1 was read as PLCg1 inh 15.5*, PLCb3 inh 9.3, HGIII-sPLA2 inh 3.2, ADAM17 inh 12.9*, KLK7 zymogen act -0.2, ADAM10 inh 6.2, ADAM10 ctr -10.1 and ADAM17 confirm 0.7.
